Assay results: PubChem BioAssay (NCI)
Values joined by “and” are separate entries in the source; they are usually repeats but may differ in a detail not shown here. Identical values can stand only once. Compounds without any hit were thinned out: in the full panel of roughly 83,000, 20% have a hit.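 Step 1: grow cells in 96-well plates. Step 2: add test compound at a single concentration. Step 3: incubate 48 h. Step 4: record percent growth.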 Active and inactive are the calls of the source. The calls were made as follows: active = growth percent below 10; inactive = the rest.

What was measured:
Assay in all cases: NCI-60 one-dose screen, 48 h (100 = growth as untreated, 0 = no growth, -100 = all killed)
Settings in all cases: 10 µM unless noted
[1] = test system: NCI-H23 lung
[2] = test system: NCI-H226 lung
[3] = test system: NCI-H322M lung
[4] = test system: HOP-62 NSCLC
[5] = test system: NCI-H460 lung
[6] = test system: HOP-92 NSCLC
[7] = test system: NCI-H522 lung
[8] = test system: A549/ATCC NSCLC
[9] = test system: 786-0 renal
[10] = test system: COLO 205 colon
[11] = test system: DU-145 prostate
[12] = test system: K-562 leukemia
[13] = test system: MALME-3M melanoma
[14] = test system: MDA-MB-231 breast
[15] = test system: RXF 393 renal
[16] = test system: SF-268 CNS
[17] = test system: SF-295 CNS
[18] = test system: SF-539 CNS
[19] = test system: UACC-257 melanoma
[20] = test system: M14 melanoma

Measured: growth

CS(=O)(=O)Nc1cc(-c2ccc3ncnc(Nc4ccc(F)c(Cl)c4)c3c2)cnc1Cl
active: [3] 3.88% | [6] -23.6% | [8] 1.72% | [9] 7.37% | [10] -57.2% | [13] -15.5% | [14] 5.12% | [15] -34.2% | [17] -17.5% | [18] 6.35% | [19] 4.62% | [20] 5.92%
inactive: [1] 16.9% | [2] 17.6% | [4] 15.1% | [5] 10.6% | [7] 14% | [11] 16.3% | [12] 18.7% | [16] 12.3%

CC1=CC(C)(C)NC(=S)N1c1ccc(Cl)cc1
inactive: [1] 101% and 99% | [2] 99% and 103% | [3] 98.2% | [4] 108% and 102% | [5] 101% and 112% | [6] 114% | [7] 93.7% and 92.4% | [8] 98% and 104% | [9] 99.8% and 97.7% | [10] 109% and 100% | [11] 105% and 110% | [12] 97.7% and 92.6% | [13] 99.7% | [14] 101% and 99.3% | [15] 104% and 121% | [16] 101% and 100% | [17] 101% and 111% | [18] 98.7% and 106% | [19] 98.6% and 105% | [20] 102% and 95%

O=C(Oc1ccc(CO[N+](=O)[O-])cc1)c1ccccc1
active: [1] -71.1% | [2] -96.5% | [3] -88.1% | [4] -86.5% | [5] -65.3% | [6] -88% | [7] -67.2% | [8] -9.66% | [9] -87.7% | [10] -74.2% | [11] -94.6% | [12] -37.1% | [13] -69.9% | [14] -80.6% | [15] -86.2% | [16] -84.8% | [17] -91.9% | [18] -90% | [19] -78% | [20] -83%

C=C1C(=O)O[C@H]2[C@H]1CC/C(CNS(=O)(=O)c1ccc3ccccc3c1)=C\CC[C@@]1(C)O[C@@H]21
inactive: [3] 92.1% | [4] 78.4% | [5] 91.7% | [8] 69% | [16] 51.4% | [17] 71.2%
active: [1] -3.15% | [2] -25.4% | [6] -29.6% | [7] -78.6% | [9] -67% | [10] -84.5% | [11] -85% | [12] -19.3% | [13] -22.6% | [14] 2.57% | [15] -80.8% | [18] 9.99% | [19] -54.4% | [20] -32.6%

COc1cccc(NC(=O)c2sc3nc(C)c(C(O)c4ccccc4)cc3c2N)c1 (stereo not given)
active: [5] 4.01% | [7] 0.582% | [10] 5.41% | [12] 6.52% | [14] 9.72% | [18] -5.58%
inactive: [1] 22.9% | [2] 55% | [3] 49.7% | [4] 32.5% | [6] 58.6% | [8] 22.4% | [9] 34.4% | [11] 13.4% | [13] 63.2% | [15] 26.9% | [16] 38.5% | [17] 19.2% | [19] 71.4% | [20] 13.9%

O=C(/C=C\c1ccc(Cl)c(Cl)c1)c1ccccc1
inactive: [1] 89.1% | [2] 88.2% and 92.3% | [3] 107% | [4] 100% and 91.4% | [5] 101% and 100% | [6] 70.7% | [7] 81% and 87.1% | [8] 86.7% and 93.1% | [9] 84.9% and 104% | [10] 99.9% and 121% | [11] 84.3% and 109% | [12] 32.7% and 95.9% | [13] 104% and 115% | [14] 108% and 99.7% | [15] 86.3% and 110% | [16] 98.4% and 103% | [17] 97.5% and 99.2% | [18] 111% and 110% | [19] 97.7% | [20] 97.2% and 115%
